Drawing on PubChem BioAssay, this text covers z-score and composite z-score for 9 compounds.

The source made the active and inactive calls. Unless noted, no rule for the calls is given here.

The nature of assay [1]: A549 cell viability effects, profiling panel, calcein-AM fluorescence, 48 h, basal (AID 1162). Also: test concentration not given here. Particulars: higher = more signal.
A short description of assay [2]: adipocyte viability effects, profiling panel, cell-based, 3T3-L1 adipocytes, calcein-AM fluorescence, 48 h, basal (AID 1163). Also: test concentration not given here. The settings on record: 3T3-L1 adipocytes viability, higher = more signal.
Assay [3] in a line: HepG2 cell viability effects, profiling panel, calcein-AM fluorescence, 48 h, basal (AID 1164). Also: test concentration not given here. The settings on record: higher = more signal.
Assay [4] can be described thus: MM1S cell viability effects, profiling panel, calcein-AM fluorescence, 48 h, basal (AID 1165).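 Also: viability of MM1S multiple myeloma cells under basal unstimulated conditions; test concentration not given here.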 The settings on record: higher = more signal.
Assay [5] in a line: basal RPMI8226 viability, no added stimulus, profiling panel, cell-based, calcein-AM fluorescence, 48 h, PK04 Diversity Set (AID 1166).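 Also: cells grown under basal conditions without added stimulus; test concentration not given here.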 Particulars: RPMI8226 myeloma viability, higher = more signal.
The nature of assay [6]: basal HepG2 mitochondrial membrane potential changes, profiling panel, cell-based, JC-1 fluorescence, 24 h, 100 nL compound (AID 1167). Also: test concentration not given here. The settings on record: higher = more signal.
Assay [7] in a line: basal 3T3-L1 adipocyte mitochondrial potential changes, profiling panel, cell-based, JC-1 fluorescence, 3T3-L1 adipocytes, 24 h, 100 nL compound (AID 1168). Also: test concentration not given here. Particulars: JC-1 mitochondrial fluorescence, higher = more signal, called active from +8 up or from −8 down.
A short description of assay [8]: basal RPMI8226 mitochondrial membrane potential changes, profiling panel, cell-based, JC-1 fluorescence, 24 h, 100 nL compound (AID 1169). Also: test concentration not given here. The settings on record: RPMI8226 myeloma, JC-1 mitochondrial potential fluorescence, higher = more signal.
Assay [9] is described as follows: basal MM1S mitochondrial membrane potential changes, profiling panel, cell-based, JC-1 fluorescence, 24 h, 100 nL compound (AID 1170). Also: test concentration not given here. The settings on record: higher = more signal.
Assay [10] is described as follows: A549 lung cancer cell viability effects, profiling panel, resazurin fluorescence, 24 h, PK04 Diversity Set (AID 1171). Also: test concentration not given here. The settings on record: higher = more signal, called active from +8 up or from −8 down.
Assay [11] can be described thus: HepG2 liver cancer cell viability effects, profiling panel, resazurin fluorescence, 24 h, PK04 Diversity Set (AID 1172). Also: test concentration not given here. The settings on record: higher = more signal.
A short description of assay [12]: basal S. cerevisiae growth modulation, no modifier, primary screen, OD600, strain BY4716, 24 h, basal condition (AID 1173). The settings on record: OD600, 24 h, higher = more signal, called active from +8 up or from −8 down.
Assay [13] in a line: MM1S myeloma cell viability, profiling panel, resazurin fluorescence, basal, 24 h, PK04 Diversity Set (AID 1174). Also: test concentration not given here. The settings on record: higher = more signal, called active from +8 up or from −8 down. In general terms: The colour change of resazurin is a common sign of viable cells or microbes.
Assay [14] deals with Dihydroorotate dehydrogenase (quinone), mitochondrial (Plasmodium falciparum (isolate 3D7)) (UniProt Q08210). Kind of assay: PfDHODH enzyme inhibitors, primary screen, biochemical, C-terminal His tag, absorbance 600 nm (AID 1175).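 Also: recombinant parasite enzyme with a five histidine tag at its C terminus; test concentration not given here.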 The settings on record: DCIP absorbance 600 nm, higher = more signal, called active from +8 up or from −8 down.
Assay [15] is described as follows: P. aeruginosa biofilm formation inhibitors, primary screen, strain PAO1, LB-PBS medium, absorbance 600 nm (AID 1176). Also: test concentration not given here. The settings on record: P. aeruginosa PAO1 growth/biofilm, A600, 12 h; higher = more signal.
A short description of assay [16]: S. cerevisiae RM11-1a growth modifiers, primary screen, strain RM11-1a, OD600, basal, 24 h (AID 1177).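 Also: cultures grown under basal conditions with no added stressor; test concentration not given here.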 The settings on record: OD600, 24 h, higher = more signal, called active from +8 up or from −8 down.
The nature of assay [17]: E. coli acrAB mutant growth effects, primary screen, E. coli filamentation inducers, strain DRC39, OD650, 24 h (AID 1178).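 Also: growth measured as culture turbidity by optical density at 650 nm; test concentration not given here.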 The settings on record: higher = more signal, called active from +8 up or from −8 down.
A short description of assay [18]: E. coli acrAB mutant growth effects, primary screen, E. coli filamentation inducers, strain DRC39, OD650, 48 h (AID 1179).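 Also: screen aims at cell division blockers that make cells filament.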 Particulars: E. coli DRC39 delta-acrAB growth, higher = more signal, called active from +8 up or from −8 down.
Assay [19] in a line: RPMI8226 myeloma cell viability, profiling panel, resazurin fluorescence, basal, 24 h, PK04 Diversity Set (AID 1180).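 Also: RPMI8826 multiple myeloma cell line at 5000 cells per well; test concentration not given here.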 Particulars: higher = more signal.
Assay [20] has as its target E3 ubiquitin-protein ligase XIAP (Homo sapiens) (UniProt P98170). Kind of assay: XIAP binders, primary screen, biophysical, small-molecule microarray, fluorescence 635 nm (AID 1181).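 Also: score merges 667 nm emission and signal to noise over triplicate slides.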 The settings on record: small-molecule microarray binding, higher = more signal.

Dihydroorotate dehydrogenase (quinone), mitochondrial (Plasmodium falciparum (isolate 3D7)), sequence (Q08210 whole entry, looked up): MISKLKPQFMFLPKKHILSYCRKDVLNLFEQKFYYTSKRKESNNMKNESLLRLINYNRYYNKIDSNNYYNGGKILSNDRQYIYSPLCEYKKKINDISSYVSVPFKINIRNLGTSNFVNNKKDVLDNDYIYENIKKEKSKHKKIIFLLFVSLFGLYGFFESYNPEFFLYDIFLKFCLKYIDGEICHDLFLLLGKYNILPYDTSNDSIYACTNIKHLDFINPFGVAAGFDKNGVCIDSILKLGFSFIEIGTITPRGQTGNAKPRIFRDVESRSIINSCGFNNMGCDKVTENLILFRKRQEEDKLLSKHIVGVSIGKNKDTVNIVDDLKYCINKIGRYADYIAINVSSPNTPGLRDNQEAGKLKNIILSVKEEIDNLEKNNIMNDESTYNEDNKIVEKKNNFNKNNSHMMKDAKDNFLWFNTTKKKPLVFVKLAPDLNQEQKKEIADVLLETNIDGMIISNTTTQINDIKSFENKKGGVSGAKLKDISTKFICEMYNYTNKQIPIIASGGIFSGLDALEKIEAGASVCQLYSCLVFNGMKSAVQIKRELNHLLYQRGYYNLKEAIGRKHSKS
E3 ubiquitin-protein ligase XIAP (Homo sapiens), sequence (P98170 whole entry, looked up): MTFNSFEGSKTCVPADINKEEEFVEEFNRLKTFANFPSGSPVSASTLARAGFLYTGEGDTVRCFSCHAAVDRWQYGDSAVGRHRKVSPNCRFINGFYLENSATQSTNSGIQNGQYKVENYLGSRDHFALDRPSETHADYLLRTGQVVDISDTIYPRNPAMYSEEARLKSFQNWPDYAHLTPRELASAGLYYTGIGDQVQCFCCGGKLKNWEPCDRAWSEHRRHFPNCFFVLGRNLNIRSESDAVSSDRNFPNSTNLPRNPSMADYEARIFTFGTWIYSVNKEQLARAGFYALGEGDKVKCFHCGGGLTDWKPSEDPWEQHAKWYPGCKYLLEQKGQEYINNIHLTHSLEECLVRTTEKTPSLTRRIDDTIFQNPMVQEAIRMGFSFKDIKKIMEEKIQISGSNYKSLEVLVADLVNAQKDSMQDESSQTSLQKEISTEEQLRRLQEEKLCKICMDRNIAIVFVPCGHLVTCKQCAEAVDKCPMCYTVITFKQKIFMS

For `NCCCCCCNC(=O)[C@@H]1C[C@@H]2C(=O)N[C@@H](CCCCN)C(=O)N2[C@@H]1c1ccc(O)cc1`, the z-score in [1] is -0.551; in assay [2] it was 0.207; in assay [3] it was -0.99; in assay [4] it was -1.25; in assay [5], -0.0734; in [6], -1.31. In addition, the z-score in [7] was 0.535 (inactive); in assay [8], -0.0408; in assay [9], -0.276; in assay [10] it was -0.71 (inactive); in assay [11], 0.0187; in assay [12], 0.243 (inactive). For the same compound, the z-score is 0.681 (inactive) in assay [13]; 2.5 (inactive) in assay [15]; -0.476 (inactive) in assay [16]; -0.273 (inactive) in [17]; -1.11 (inactive) in assay [18]; -0.354 in assay [19]. Moreover, the composite z-score is -29.1 (active) in assay [14] and -0.28 in [20].
Consider `CC(C)C(O)C1C=CC2C(=O)N(c3ccccc3)C(=O)C2N1Nc1ccccc1` (stereo not given), for which the z-score is -1.17 in assay [1]; -0.68 in [2]; -0.917 in assay [3]; -0.528 in assay [4]; -1.03 in assay [5]; -1.6 in [6]. Further, the z-score in assay [7] is -0.855 (inactive); in [8] it was 0.0949; in [9], -1.35; in assay [10], 0.184 (inactive); in [11] it was -0.196; in assay [12] it was -2.05 (inactive). The z-score in [13] is -0.302 (inactive); in assay [15], 0.835 (inactive); in assay [16], 0.334 (inactive); in assay [17], 0.562 (inactive); in [18], 0.376 (inactive); in assay [19], -0.825. Besides, the composite z-score in assay [14] is -0.85 (inactive); in [20] it was 0.123.
Consider `OCCCC1=CC(c2ccc(CN3CCCC3)cc2)N(Cc2cc3c(cc2Br)OCO3)CC1` (stereo not given), for which the z-score is -0.8 in assay [1]; 1.07 in [2]; 0.552 in assay [3]; -2.99 in assay [4]; 0.866 in assay [5]; 1.72 in assay [6]. In addition, the z-score in [7] was -0.261 (inactive); in assay [8] it was 0.406; in assay [9], 0.0254; in [10], 0.731 (inactive); in assay [11], 0.195; in [12], -0.538 (inactive). Further, the z-score is 0.163 (inactive) in assay [13]; 0.485 (inactive) in [15]; 0.622 (inactive) in [16]; 0.243 (inactive) in assay [17]; 0.149 (inactive) in [18]; -0.343 in [19]. For the same compound, the figures for the composite z-score in assay [14] and in [20] were 0.198 (inactive) and -0.0513, respectively.
`CCCNC(=O)[C@@H]1c2ccccc2C(=O)N(Cc2ccc(OC(F)(F)F)cc2)[C@H]1c1ccc(CO)cc1`: the z-score was 1.17 in assay [1]; 0.385 in assay [2]; 2.08 in assay [3]; 0.157 in assay [4]; 0.485 in assay [5]; 3.22 in [6]. The z-score is 1.22 (inactive) in assay [7]; 0.432 in assay [8]; 0.129 in assay [9]; 0.285 (inactive) in assay [10]; 0.266 in [11]; 0.0357 (inactive) in [12]. Besides, the z-score in [13] is 0.186 (inactive); in assay [15], -0.217 (inactive); in assay [16] it was 0.532 (inactive); in [17], 0.659 (inactive); in assay [18], 1.34 (inactive); in assay [19], 0.584. Besides, the composite z-score was -0.966 (inactive) in assay [14] and 0.155 in assay [20].
In the case of `CCCC[C@@H](O)C1=C(COC)C[C@H]2C(=O)N(Cc3ccccc3)C(=O)[C@H]2[C@H]1CO`, the z-score was 0.449 in [1]; -1 in [2]; 1.35 in [3]; 0.887 in assay [4]; 0.105 in assay [5]; -0.0934 in assay [6]. In addition, the z-score is 0.0385 (inactive) in assay [7]; -0.851 in assay [8]; -1.35 in assay [9]; 0.0943 (inactive) in assay [10]; 0.111 in assay [11]; -1.22 (inactive) in [12]. In addition, the z-score in assay [13] is -1.61 (inactive); in [15], -0.496 (inactive); in [16], 0.643 (inactive); in [17] it was 0.418 (inactive); in assay [18], 0.722 (inactive); in [19] it was 0.126. Further, the composite z-score in [14] is -0.401 (inactive); in assay [20], -0.0525.
As to `COc1cc2c(cc1O)C(c1ccc(CN3CCCC3)cc1)N(Cc1cc3c(cc1Br)OCO3)CC2` (stereo not given), the z-score in assay [1] is -0.717; in assay [2], -0.564; in assay [3] it was -0.341; in [4], -3.17; in [5], 0.173; in assay [6] it was 1.21. Also, the z-score in assay [7] is 0.144 (inactive); in assay [8], -0.398; in assay [9], -1.29; in assay [10], 0.694 (inactive); in assay [11], 0.686; in assay [12], -0.714 (inactive). Besides, the z-score is -1.44 (inactive) in assay [13]; -0.0218 (inactive) in assay [15]; -0.365 (inactive) in assay [16]; -1.36 (inactive) in assay [17]; -1.01 (inactive) in assay [18]; 0.174 in assay [19]. In addition, the composite z-score in assay [14] was -0.296 (inactive); in assay [20] it was -0.123.
As to `COC(=O)[C@@]1(Cc2ccccc2)[C@H]2c3cc(C(=O)N4CCCC4)n(CCc4ccccn4)c3C[C@H]2CN1C(=O)c1ccccc1`, the z-score in assay [1] was -1.16; in [2], 1.13; in assay [3], -0.503; in [4], -1.59; in [5], -1.32; in assay [6], 0.571. Further, the z-score in [7] was 0.533 (inactive); in assay [8], -0.272; in assay [9], -0.618; in assay [10], 0.523 (inactive); in assay [11], 0.281; in [12], 1.3 (inactive). The z-score in assay [13] is -0.454 (inactive); in assay [15] it was -0.126 (inactive); in assay [16] it was 0.23 (inactive); in assay [17], -0.413 (inactive); in assay [18], -0.906 (inactive); in [19] it was 0.157. Moreover, the composite z-score in assay [14] was -0.105 (inactive); in assay [20] it was 0.293.
For the compound `COC(=O)[C@@]1(Cc2ccc(OC)cc2)[C@H]2c3cc(C(=O)N4CCCC4)n(CCc4c[nH]c5ccc(O)cc45)c3C[C@H]2CN1C(=O)c1ccccc1`, the z-score in [1] is 1.06; in [2] it was -0.226; in [3] it was 0.8; in assay [4], -0.927; in assay [5] it was 0.305; in [6], 0.873. Besides, the z-score in [7] is -0.793 (inactive); in assay [8], -0.259; in assay [9], -0.401; in assay [10] it was 0.521 (inactive); in assay [11], -0.553; in [12], 0.532 (inactive). Also, the z-score was -0.56 (inactive) in [13]; 0.411 (inactive) in assay [15]; 0.7 (inactive) in [16]; 0.23 (inactive) in assay [17]; 0.288 (inactive) in [18]; -0.377 in assay [19]. Further, the values for the composite z-score in assay [14] and in assay [20] were -0.402 (inactive) and 0.0401, respectively.
In the case of `CCCCCC1=C2CNC(C)(C(=O)OC)C=C2C(C)C1=O` (stereo not given), the z-score is -1.23 in [1]; -0.0708 in assay [2]; -1.29 in assay [3]; -0.865 in assay [4]; -0.467 in assay [5]; -1.71 in assay [6]. The z-score is -1.22 (inactive) in [7]; 0.782 in assay [8]; -0.362 in assay [9]; -0.722 (inactive) in assay [10]; -0.901 in assay [11]; 2.3 (inactive) in assay [12]. The z-score was -1.59 (inactive) in assay [13]; 1.06 (inactive) in assay [15]; 1.18 (inactive) in assay [16]; -0.814 (inactive) in [17]; -0.193 (inactive) in assay [18]; -1.66 in assay [19]. Besides, the composite z-score is -0.455 (inactive) in assay [14] and 0.152 in assay [20].
